Experimental data taken from PubChem BioAssay (NCATS).
Inconclusive results are not listed. Calls of active or inactive are those of the source. Calls come from the whole dose curve; as a rule, active = well fitted curve in the direction sought with a large enough effect; inconclusive = small, poorly fitted or top-dose-only effect, or another doubt; inactive = no such curve, though single readings can be large; an effect the other way counts as inactive or inconclusive.

Key:
[1] = Quantitative High-Throughput drug screen in 47 multiple myeloma cell lines against the NCATS MIPE library collection: KMS26_JCRB cell viability assay (AID 1918975); note: nearly all actives have a fitted effect of over 45% in size
In short: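 CellTiter-Glo luminescence (ATP) after 48 h compound exposure, 37C/5% CO2; 500 cells/well; MIPE 4.0 approved/investigational drugs pinned in; DMSO = 100%, media only = 0% viability.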

[2] = Quantitative High-Throughput drug screen in 47 multiple myeloma cell lines against the NCATS MIPE library collection: NCIH929_DSMZ cell viability assay (AID 1918978); note: nearly all actives have a fitted effect of over 35% in size
In short: (§1)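 ATP-based luminescence (CellTiter-Glo, 5 min RT incubation) quantified surviving cells following two days' treatment with MIPE 4.0 agents at 37 °C, 5% CO2.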

[3] = Quantitative High-Throughput drug screen in 47 multiple myeloma cell lines against the NCATS MIPE library collection: MM1S_ATCC cell viability assay (AID 1918980); note: nearly all actives have a fitted effect of over 45% in size
In short: as §1

[4] = Quantitative High-Throughput drug screen in 47 multiple myeloma cell lines against the NCATS MIPE library collection: LP1_DSMZ cell viability assay (AID 1918982); note: nearly all actives have a fitted effect of over 35% in size
In short: as §1

[5] = Quantitative High-Throughput drug screen in 47 multiple myeloma cell lines against the NCATS MIPE library collection: KMS34_JCRB cell viability assay (AID 1918985); note: nearly all actives have a fitted effect of over 40% in size
In short: as §1

[6] = Quantitative High-Throughput drug screen in 47 multiple myeloma cell lines against the NCATS MIPE library collection: OCIMY5_PLB cell viability assay (AID 1918988); note: nearly all actives have a fitted effect of over 65% in size
In short: as §1

[7] = Quantitative High-Throughput drug screen in 47 multiple myeloma cell lines against the NCATS MIPE library collection: VP6_DJ cell viability assay (AID 1919867); note: nearly all actives have a fitted effect of over 40% in size
In short: as §1

[8] = Quantitative High-Throughput drug screen in 47 multiple myeloma cell lines against the NCATS MIPE library collection: MMM1_PLB cell viability assay (AID 1918976); note: nearly all actives have a fitted effect of over 35% in size
In short: as §1

[9] = Quantitative High-Throughput drug screen in 47 multiple myeloma cell lines against the NCATS MIPE library collection: OCIMY1_PLB cell viability assay (AID 1918979); note: nearly all actives have a fitted effect of over 35% in size
In short: as §1

[10] = Quantitative High-Throughput drug screen in 47 multiple myeloma cell lines against the NCATS MIPE library collection: KMS28PE_JCRB cell viability assay (AID 1918983); note: nearly all actives have a fitted effect of over 35% in size
In short: as §1

[11] = Quantitative High-Throughput drug screen in 47 multiple myeloma cell lines against the NCATS MIPE library collection: SKMM1_PLB cell viability assay (AID 1919863); details: SKMM1 myeloma viability, CellTiter-Glo ATP, 48 h; viability: stronger effect = lower value; note: nearly all actives have a fitted effect of over 35% in size
In short: as §1

[12] = Quantitative High-Throughput drug screen in 47 multiple myeloma cell lines against the NCATS MIPE library collection: U266_ATCC cell viability assay (AID 1919864); note: nearly all actives have a fitted effect of over 35% in size
In short: as §1

[13] = Quantitative High-Throughput drug screen in 47 multiple myeloma cell lines against the NCATS MIPE library collection: XG6_PLB cell viability assay (AID 1919865); note: nearly all actives have a fitted effect of over 40% in size
In short: as §1

[14] = Quantitative High-Throughput drug screen in 47 multiple myeloma cell lines against the NCATS MIPE library collection: XG1_PLB cell viability assay (AID 1919866); note: nearly all actives have a fitted effect of over 35% in size
In short: as §1

[15] = Quantitative High-Throughput drug screen in 47 multiple myeloma cell lines against the NCATS MIPE library collection: L363_DSMZ cell viability assay (AID 1918984); note: nearly all actives have a fitted effect of over 40% in size
In short: as §1

[16] = Quantitative High-Throughput drug screen in 47 multiple myeloma cell lines against the NCATS MIPE library collection: OPM1_PLB cell viability assay (AID 1918989); note: nearly all actives have a fitted effect of over 40% in size
In short: as §1

[17] = Quantitative High-Throughput drug screen in 47 multiple myeloma cell lines against the NCATS MIPE library collection: MOLP8_DSMZ cell viability assay (AID 1918977); note: nearly all actives have a fitted effect of over 45% in size
In short: as §1

[18] = Quantitative High-Throughput drug screen in 47 multiple myeloma cell lines against the NCATS MIPE library collection: MM1R_ATCC cell viability assay (AID 1918981); note: nearly all actives have a fitted effect of over 35% in size
In short: as §1

[19] = Quantitative High-Throughput drug screen in 47 multiple myeloma cell lines against the NCATS MIPE library collection: OCIMY7_PLB cell viability assay (AID 1918987); note: nearly all actives have a fitted effect of over 65% in size
In short: as §1

[20] = Quantitative High-Throughput drug screen in 47 multiple myeloma cell lines against the NCATS MIPE library collection: UTMC2_PLB cell viability assay (AID 1919868); details: CellTiter-Glo ATP luminescence, 48 h; viability (% of DMSO control): at 45.8 µM (top of the series); note: nearly all actives have a fitted effect of over 55% in size
In short: as §1
Potency is the fitted concentration of half-maximal effect.

COc1ccc2nc(S(=O)Cc3ncc(C)c(OC)c3C)[nH]c2c1 (stereo unspecified)
inactive: Potency [1] | Potency [4] | Potency [5] | Potency [6]
active: Potency [2] 10.5 µM | Potency [3] 18.7 µM | Potency [7] 16.6 µM

Cc1ccccc1C(C(=O)NC1CCCC1)N(C(=O)Cn1cnc2ccccc21)c1cccc(F)c1 (stereo unspecified)
active: Potency [8] 16.6 µM | Potency [2] 18.7 µM | Potency [3] 18.7 µM | Potency [4] 3.32 µM | Potency [11] 10.5 µM | Potency [12] 23.5 µM | Potency [14] 18.7 µM | Potency [7] 2.35 µM
inactive: Potency [9] | Potency [10] | Potency [13]

O=C1[C@H](Cc2ccc(O)cc2)N2C(=O)CCN(C(=O)NCc3ccccc3)[C@H]2CN1Cc1cccc2ccccc12
active: Potency [1] 7.43 µM | Potency [2] 3.72 µM | Potency [9] 16.6 µM | Potency [3] 3.72 µM | Potency [6] 4.18 µM | Potency [16] 8.33 µM | Potency [11] 6.62 µM | Potency [13] 4.18 µM | Potency [14] 9.35 µM
inactive: Potency [15]

CN(C)C(=O)c1ccc(S(=O)(=O)c2ccc(NC(=O)[C@@](C)(O)C(F)(F)F)c(Cl)c2)cc1
active: Potency [8] 8.33 µM | Potency [18] 14.8 µM | Potency [15] 10.5 µM | Potency [19] 11.8 µM | Potency [6] 20.9 µM | Potency [14] 3.32 µM
inactive: Potency [17] | Potency [9] | Potency [16] | viability [11] 99.9% | Potency [12]

CS(=O)(=O)Oc1ccc2c(NC(N)=O)c(C(=O)c3ccc(Cl)cc3Cl)oc2c1
active: Potency [2] 9.35 µM | Potency [3] 2.96 µM | Potency [15] 6.62 µM | Potency [16] 20.9 µM | Potency [12] 11.8 µM | Potency [13] 16.6 µM | Potency [14] 20.9 µM | Potency [7] 9.35 µM
inactive: Potency [1] | Potency [9] | Potency [4] | Potency [10] | Potency [5] | Potency [6] | viability [11] 128%

Cn1cnc2c(F)c(Nc3ccc(Br)cc3Cl)c(C(=O)NOCCO)cc21
inactive: Potency [9]
active: Potency [1] 7.43 µM | Potency [2] 0.105 µM | Potency [3] 7.43 µM | Potency [18] 18.7 µM | Potency [10] 9.35 µM | Potency [15] 0.833 µM | Potency [19] 0.0469 µM | Potency [6] 9.35 µM | Potency [11] 1.18 µM | Potency [12] 5.26 µM | Potency [13] 0.418 µM | Potency [14] 0.0935 µM | Potency [7] 0.296 µM

COc1ccc2c3n(c(=NC(=O)c4cccnc4)nc2c1OC)CCN3
active: Potency [8] 4.69 µM | Potency [17] 2.64 µM | Potency [2] 1.87 µM | Potency [18] 5.9 µM | Potency [10] 5.9 µM | Potency [19] 0.0743 µM | Potency [6] 3.72 µM | Potency [16] 16.6 µM | Potency [11] 0.148 µM | Potency [13] 0.59 µM | Potency [14] 1.48 µM | Potency [7] 1.48 µM

Cc1cc(C=c2sc3nc4ccccc4n3c2=O)c(C)n1-c1ccccc1
active: Potency [1] 5.9 µM | Potency [5] 14.8 µM | Potency [6] 4.69 µM
inactive: Potency [2] | Potency [9] | Potency [4] | Potency [13] | Potency [7]

O=c1n(CCCN2CCN(c3cccc(Cl)c3)CC2)nc2ccccn12
inactive: Potency [1] | Potency [2] | Potency [4] | Potency [10] | Potency [15] | Potency [5] | Potency [16] | Potency [14]

COc1ccc(-c2ccc3c(N4CCOCC4)nc(N4C[C@@H](C)O[C@@H](C)C4)nc3n2)cc1CO
active: Potency [8] 0.105 µM | Potency [17] 1.05 µM | Potency [2] 0.187 µM | Potency [9] 4.69 µM | Potency [4] 0.059 µM | Potency [15] 0.235 µM | Potency [5] 0.469 µM | Potency [6] 1.48 µM | Potency [16] 0.935 µM | Potency [11] 1.66 µM | Potency [12] 0.332 µM | Potency [13] 0.59 µM | Potency [14] 0.187 µM | Potency [7] 0.296 µM | Potency [20] 0.526 µM

Clc1cccc(Cl)c1NC1=NCCN1
inactive: Potency [17] | Potency [2] | Potency [9] | Potency [4] | Potency [15] | Potency [5] | Potency [6] | Potency [16] | Potency [12] | Potency [13] | Potency [14]
active: Potency [3] 18.7 µM | Potency [7] 5.26 µM

COc1c(Cl)cc2c([nH]c3cnccc32)c1NC(=O)c1cccnc1C
active: Potency [2] 0.743 µM | Potency [18] 14.8 µM | Potency [4] 7.43 µM | Potency [15] 0.743 µM | Potency [5] 3.32 µM | Potency [6] 9.35 µM | Potency [16] 2.96 µM | Potency [11] 6.62 µM | Potency [13] 0.166 µM | Potency [14] 0.372 µM
inactive: Potency [17] | Potency [9]
